Hits are enriched below; roughly 3.9% of the tested compounds scored in any of these assays.
D1 antagonist: Antagonist of Human D 1 Dopamine Receptor: qHTS; activity change, negative = inhibition, % at 10 µM; D(1A) dopamine receptor (Homo sapiens), P21728; HEK293 TREx D1 cells, calcium flux, dopamine EC80; active compounds read low; AID 504652, 2011; actives 3.2% (n = 360,000); in the data active means activity change below about -30%
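Antagonism measured as reduced calcium response to an EC80 dopamine addition following 180 s compound pre-read; cells were inducible HEK293 Trex D1 plated overnight at 30 C, read kinetically at 1 cycle/sec.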
D1 PAM: Potentiators of Human D1 Dopamine Receptor: qHTS; D(1A) dopamine receptor (Homo sapiens), P21728; HEK293 TREx D1 cells, calcium flux, dopamine EC20 potentiation; potentiation, % at 10 µM; actives 0.036% (n = 360,000); AID 504651, 2011; in the data active means potentiation above about 30%
D1 agonist: Allosteric Agonists of the Human D1 Dopamine Receptor: qHTS; HEK293 T-REx D1 cells, calcium flux, agonist mode; activation, % at 2 µM; actives 1% (n = 360,000); AID 504660, 2011; in the data active means activation above about 30%
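Inducible HEK293 T-REx D1 cells, force-coupled to calcium signalling, were plated at 4000 cells/well with tetracycline and held overnight at 30 C. After no-wash calcium dye loading, compound-evoked calcium rise over 180 s flagged agonists.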
GALK inh: qHTS Assay for Inhibitors of Human Galactokinase (GALK) | Purified GALK, Kinase-Glo residual ATP luminescence | Potency, µM (doses to about 57.5 µM), actives largely listed as inhibitors | actives 0.007% (n = 270,000) | AID 1868, 2009
Target sequence (P51570 whole entry, looked up): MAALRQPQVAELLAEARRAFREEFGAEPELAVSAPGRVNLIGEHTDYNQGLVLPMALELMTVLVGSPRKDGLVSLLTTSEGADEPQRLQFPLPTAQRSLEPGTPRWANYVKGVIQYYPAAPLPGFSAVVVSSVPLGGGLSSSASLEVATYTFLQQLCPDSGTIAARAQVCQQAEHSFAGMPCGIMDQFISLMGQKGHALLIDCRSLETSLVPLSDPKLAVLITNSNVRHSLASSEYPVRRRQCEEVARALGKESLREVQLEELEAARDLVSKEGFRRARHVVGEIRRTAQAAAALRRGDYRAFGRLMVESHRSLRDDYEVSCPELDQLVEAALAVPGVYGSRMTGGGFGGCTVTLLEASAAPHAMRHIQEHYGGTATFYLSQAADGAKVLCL
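Compounds were pin-transferred into ATP buffer (35 uM final), then GALK plus galactose (5 nM, 100 uM final) was added. After 1 h at room temperature, Kinase-Glo Plus was added and luminescence read after 10 min.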
Eya2 phos inh: qHTS Assay for Inhibitors of the Phosphatase Activity of Eya2; recombinant Eya2, OMFP fluorescence dephosphorylation (OMFP is methylfluorescein phosphate); actives 0.006% (n = 330,000); Potency, µM (series often up to 76.9 µM), usual class: inhibitors; AID 488837, 2010; Protein phosphatase EYA2 (Homo sapiens), O00167
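Eya2 protein (added as 0.2 uM solution) was preincubated with compound for 10 min at ambient temperature in 50 mM HEPES pH 7.5, 50 mM NaCl, 5 uM MgCl2, 0.05% BSA, 1 mM DTT. OMFP (added at 50 uM) then reacted 10 min; fluorescence read at 485/525 nm.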
USP2a block: qHTS Assay for Inhibitors of Ubiquitin-specific Protease USP2a Using CHOP2 as the Reporter. actives 0.01% (n = 330,000). USP2 core, Ub-CHOP2 coupled fluorogenic reporter, 485/531. Potency, µM (series often up to 38.3 µM), hits mostly inhibitors
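Cell-free coupled assay: 10nM USP2 core preincubated 30min RT with compound in Tris-HCl pH 8.0/CaCl2/CHAPS buffer, then 25nM Ub-CHOP2 and 25nM reporter substrate; fluorescence (Ex 485/Em 531) read after 60min RT, normalized to NEM inhibition, concentration-response curves fitted.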
Hits are given with their value; i = inactive; ? = inconclusive; nt = no result given; ! = not active in a repeat. Unless noted, the call rests on the fitted dose curve; in most records, active means well fitted inhibition curve with a large enough effect; inconclusive means small, poorly fitted or top-dose-only effect, or effect the other way; inactive means flat fitted curve, though single readings scatter.

SMILES	D1 antagonist	D1 PAM	D1 agonist	GALK inh	Eya2 phos inh	USP2a block
COc1cc(O)c(C(CCN2CCCCC2)c2ccc(N(C)C)cc2)c(OC)c1 (stereo not drawn)	-33.5	i	i	i	i	i
CC1CN(C(=O)CCC(=O)Nc2cc(F)ccc2F)c2ccccc2S1 (stereo not drawn)	i	i	i	nt	nt	nt
O=C(Nc1ccc(O)cc1)/C(=C\C=C\c1ccccc1)NC(=O)c1ccccc1	-31.9	i	i	i	i	i
COc1ccc(-c2noc(CSc3nc4ccccc4[nH]3)n2)cc1OC	i	i	i	nt	nt	nt
COc1ccc(-c2ccc(CCC(=O)O)n2-c2ccc(Cl)cc2C)cc1	i	i	i	nt	nt	nt
CCOc1ccc(NC(=O)CC2C(=O)N(c3ccccc3)C(=O)N2Cc2cccc(OC)c2)cc1 (stereo not drawn)	i	i	i	nt	nt	nt
COc1ccc(CNC(=O)c2cccn2-c2nnc(N3CCCCC3)s2)c(OC)c1	i	i	i	nt	nt	nt
O=C(CCc1nc2cccnc2n1Cc1cccs1)Nc1cccc(C(F)(F)F)c1	i	i	i	nt	nt	nt
COC(c1ccccc1)c1nnc(CCC(=O)N(C)CCOc2ccccc2)o1 (stereo not drawn)	i	i	i	i	i	i
Cn1ncc2c(=O)n(CC(=O)NC34CC5CC(CC(C5)C3)C4)cnc21	-34	i	i	i	i	i
COCCn1c(-c2ccc(Br)cc2)nc2oc3cc(OC)ccc3c(=O)c2c1=O	-45	i	i	i	i	i
COCCCNC(=O)Cn1ncc2c(=O)oc3ccccc3c21	-30.3	i	i	i	i	i
COc1ccc(-c2cc(C(=O)Nc3cc(OC)cc(C(=O)Nc4cccc(C(F)(F)F)c4)c3)[nH]n2)cc1	-30.8	i	i	i	i	i
CCN(CC)C(=O)c1sc2c(c1C)c(=O)n(-c1ccccc1)c(=O)n2Cc1c(C)cc(C)cc1C	i	i	i	nt	nt	nt
CCCN(C(=O)Cn1ncc2c(=O)oc3ccccc3c21)c1cccc(C)c1	i	i	i	i	nt	nt
O=C(Nc1cccnc1)C1CCN(S(=O)(=O)c2cccs2)CC1	-32.3	i	i	i	i	i
CCNC(=S)/N=C(/Nc1ccc(OC)cc1)Nc1nc(C)cc(C)n1	i	i	i	i	i	i
Nc1[nH]n2c(=O)c3c(nc2c1N=Nc1ccccc1)CCCC3	i	i	i	i	i	i
COc1ccc(CSc2nc3ccncc3n2CC(=O)Nc2cc(C)cc(C)c2)cc1	i	i	i	nt	nt	nt
COC(=O)Cn1c(=NC(=O)c2nc3ccccc3s2)sc2cc(S(N)(=O)=O)ccc21	i	i	i	i	i	i
Oc1ccc(N=Nc2ccc3c(c2)OCCO3)c2ncccc12	i	i	40.8	i	i	i
CCOc1ccc(C2c3c(oc4ccc(C)cc4c3=O)C(=O)N2Cc2ccc3c(c2)OCO3)cc1OC (stereo not drawn)	i	i	i	nt	nt	nt
O=C1/C(=C/c2ccc([N+](=O)[O-])cc2)Oc2cc(O)ccc21	i	i	i	nt	i	i
CC1CCN(c2ccc3c(c2)S(=O)(=O)c2cccc(C(=O)NCc4cccc(F)c4)c2C3=O)CC1	i	i	188	nt	i	i
Cc1ccc(CNc2nc3ccccc3n3cnnc23)cc1	-37!	i	i	i	i	i
SMILES	D1 antagonist	D1 PAM	D1 agonist	GALK inh	Eya2 phos inh	USP2a block
CCCSc1nnc(NC(=O)c2sc3nc(-c4cccs4)ccc3c2N)s1	i	i	43	i	i	i
CCn1c(=O)cc(OCC(=O)NCc2ccccc2Cl)c2ccccc21	i	i	i	nt	nt	nt
Cc1ccc(C(=O)c2cn[nH]c2-c2cc(Cl)ccc2O)cc1	i	i	58.0	i	i	i
CCC(=O)N1CCCc2cc(S(=O)(=O)N3CCC(C(=O)Nc4ccc(F)c(F)c4)CC3)ccc21	-32.4	i	i	nt	nt	nt
O=C(NCc1ccc2c(c1)CCN2C(=O)c1ccncc1)c1ccccc1Br	-31.1	i	i	nt	nt	nt
COc1cccc(N2CC(NC(=O)C(=O)c3c[nH]c4ccccc34)CC2=O)c1 (stereo not drawn)	-34.5	i	i	nt	i	i
CCOC(=O)c1c(NC(=O)CSc2ncccn2)sc2c1CC(C)(C)NC2(C)C	i	i	i	i	i	i
O=C(CN1C(=O)C2C3C=CC(C3)C2C1=O)Nc1ccc(C(=O)O)cc1 (stereo not drawn)	-30	i	i	i	i	i
COc1ccc(-c2cc(C(=O)NCCc3ccc(Cl)cc3)[nH]n2)cc1	i	i	i	nt	nt	nt
CCN1C(Nc2ccccc2)=NC[C@@H]1CC(C)C	i	i	i	nt	i	i
Cc1cccc(-n2c(Cc3ccccc3)nnc2SCc2nc(-c3cccs3)no2)c1	i	i	i	nt	nt	nt
COc1ccc(NS(=O)(=O)c2cccc(C(=O)OCC(=O)N3CCN(c4ccc(OC)cc4)CC3)c2)cc1	-69.0	i	i	nt	i	i
CC(=NCCc1ccccc1)C1=C(O)CSC1=O	-46.0	i	i	i	i	i
CCCc1c(NC(=O)Nc2ccc(F)cc2)cnn1-c1ccc(Cl)cc1	-43.1	i	i	i	i	i
COc1ccc(CCn2c(=O)c3cccnc3n(Cc3ccc([N+](=O)[O-])cc3)c2=O)cc1OC	-46.2	i	i	i	i	i
O=C1CCSc2ccc(S(=O)(=O)Nc3cccc(C(F)(F)F)c3)cc2N1	i	i	i	nt	nt	nt
CCCCc1nc2cc(C(=O)N3CCCCC3COC)ccc2o1 (stereo not drawn)	-31	i	i	i	i	i
COc1ccccc1C(=O)Nc1c(C(=O)N2CCN(c3ccc(F)cc3)CC2)oc2ccccc12	i	i	i	nt	nt	nt
Cc1cc(SC(C)C(=O)Nc2c(C)n(C)n(-c3ccccc3)c2=O)nc2ccccc12 (stereo not drawn)	-32	i	i	i	i	i
COc1cc(OC)c2c(-c3ccccc3)cc(=O)oc2c1C(CC(=O)N1CCOCC1)c1ccc2c(c1)OCO2 (stereo not drawn)	-60.4	i	i	i	i	i
CN(C)/C=c1\sc2c(C#N)cc(C(=O)c3ccc(Br)cc3)n2c1=O	-51	i	i	i	i	i
CCOc1ccccc1Nc1sc(C(=O)c2ccc(Cl)cc2)c(N)c1S(=O)(=O)c1ccccc1	i	i	i	nt	nt	nt
COc1ccc(C(=O)NC2CC2)cc1OC1CCN(Cc2ccccc2)CC1	i	i	i	i	i	i
OCCCNc1nc(-c2ccc(Cl)cc2)nc2ccccc12	i	i	i	i	i	i
COc1ccc(NC(=O)c2nnn(CC(=O)Nc3ccccc3OC)c2N)c(OC)c1	i	i	i	i	i	i
Cc1ccccc1N/C(=N/S(=O)(=O)c1cc(F)ccc1F)c1ccccc1	-31	i	i	i	i	i
Cc1csc2nc(-c3cccc(NC(=O)c4c(F)cccc4F)c3)cn12	i	i	i	nt	nt	nt
COc1ccc(Cn2c(C)nc3ccc([N+](=O)[O-])cc3c2=O)cc1	-30.2	i	i	i	i	i
